Assay outcomes from PubChem.
Mac1 fbg enh = enhancers of CD11b/CD18 adhesion to fibrinogen, primary screen, K562 cells, luminescence | Integrin beta-2 (Homo sapiens) + Integrin alpha-M (Homo sapiens), P05107+P11215 | ATPlite luminescence | activation, % at 10 µM | 0.07% of 93,000 active;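 active = 10 µM primary screen giving 50% or more activity, confirmed by 40% or more on retest at that dose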
CYP2C9 inh = blockers of cytochrome P450 2C9 activity – biochemical, luminescence, ADME assay, primary screen; 20% of 96,000 active; inhibition, % at 5 µM; CYP2C9 Supersomes, luciferin-H conversion; AID 777, 2007; P11712;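 active = blocking of liver enzyme CYP2C9 beyond about 50% at 5 µM, limit read from the data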
Target sequence (P11712 whole entry, looked up): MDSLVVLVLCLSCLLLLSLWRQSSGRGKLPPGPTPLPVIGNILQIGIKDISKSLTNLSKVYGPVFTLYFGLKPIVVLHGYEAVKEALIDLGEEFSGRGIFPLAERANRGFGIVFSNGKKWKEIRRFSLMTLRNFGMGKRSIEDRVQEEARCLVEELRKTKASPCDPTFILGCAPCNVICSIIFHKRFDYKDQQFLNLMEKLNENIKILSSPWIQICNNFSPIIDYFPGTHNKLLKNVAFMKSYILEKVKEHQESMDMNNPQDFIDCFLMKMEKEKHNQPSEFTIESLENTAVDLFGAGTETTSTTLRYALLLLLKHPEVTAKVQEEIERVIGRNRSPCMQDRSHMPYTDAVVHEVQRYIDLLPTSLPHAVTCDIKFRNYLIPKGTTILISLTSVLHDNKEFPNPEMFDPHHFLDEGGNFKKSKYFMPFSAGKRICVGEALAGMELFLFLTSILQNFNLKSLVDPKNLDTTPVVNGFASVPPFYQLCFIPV
CYP2C19 act = human CYP2C19 activators, primary screen, biochemical, luminescence; Cytochrome P450 2C19 (Homo sapiens), P33261; recombinant CYP2C19, luciferin-H EGE luminescence; active compounds read high; 0 = fully inhibited enzyme, 1 = untreated enzyme; activation factor at 5 µM; 96,000 tested, under 10 active;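 active = activation factor of at least 2 at 5 µM in the primary screen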
Mac1 fbg inh = inhibitors of CD11b/CD18 adhesion to fibrinogen, primary screen, K562 cells, luminescence. Integrin beta-2 (Homo sapiens) + Integrin alpha-M (Homo sapiens), P05107+P11215. ATPlite luminescence; Mn2+ added to activate the integrin. inhibition, % at 10 µM. 0.54% of 93,000 active. AID 1497, 2009;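 active = primary inhibition of 50% or more at 10 µM, then 40% or more on retest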
CYP2C9 act = human CYP2C9 activators, primary screen, biochemical, luminescence; Cytochrome P450 2C9 (Homo sapiens), P11712; recombinant CYP2C9, luciferin-H conversion; active compounds read high; factor 1 = untreated enzyme, 0 = blocked; activation factor at 5 µM; 1.4% of 96,000 active; AID 1024, 2008;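 active = activation factor of 2 or more for CYP2C9 at a 5 µM dose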
CYP2C19 inh = blockers of cytochrome P450 2C19 activity – biochemical, luminescence, ADME assay, primary screen | P33261 | CYP2C19 Supersomes, luciferin-H EGE luminescence, 30 min | inhibition, % at 5 µM | 21% of 96,000 active | AID 778, 2007;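 active = CYP2C19 inhibition above a set limit at 5 µM in the primary screen, cut at about 50% in these data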
Hits are given with their value; n = inactive; x = not tested or not shown. Sampled rows, rich in hits. Any-hit rate of the full collection: about 28%.

SMILES	Mac1 fbg enh	CYP2C9 inh	CYP2C19 act	Mac1 fbg inh	CYP2C9 act	CYP2C19 inh
C=C(C(=O)c1ccccc1)C(C)C(=C)C(=O)c1ccccc1	n	x	x	n	x	x
Cc1ccc(C(=O)CSC2=NC(N)=C(C#N)C3(CCCCC3)C2C(N)=O)cc1 (centres undefined)	n	n	n	n	n	n
COc1ccccc1CNC(=O)CSc1nc(N)c(C#N)c(-c2cccs2)c1C#N	x	n	n	x	n	n
N#Cc1ccc(NC(=O)Nc2ccc(Cl)cc2)cc1	n	n	n	n	n	n
Cc1cc(C)c2nc(SCC(=O)N3CCCCC3)c(C#N)cc2c1	n	n	n	n	n	n
CN(C)CCNC(=O)Nc1ccc(Cl)c(Cl)c1	n	n	n	n	n	n
CN1CCN(S(=O)(=O)c2ccc(NC(=O)c3cccs3)cc2)CC1	n	n	n	n	n	n
CCOC(=O)c1[nH]c2ccc(OC)cc2c1NC(=O)c1cccc(OC)c1	x	n	n	x	n	52
CCc1ccc(NC(=O)C2CC(=O)N(C(C)C)C2)cc1 (centres undefined)	n	n	n	n	n	n
COC(=O)c1ccc(-n2nnnc2SCc2nn[nH]n2)cc1	x	n	n	x	n	n
COc1ccc(N2CC(C)Cn3c2nc2c3c(=O)[nH]c(=O)n2C)cc1 (centres undefined)	n	n	n	n	n	n
CCc1nnc(NC(=O)Cn2c(=O)oc3ccccc32)s1	n	72.7	n	n	n	63.7
CCn1c(NCc2cccs2)nc2ccccc21	n	n	n	n	n	57.4
Cc1cccc(OCC(=O)N(C)CCc2ccccn2)c1	n	n	n	n	n	67.6
CCCOC(=O)c1ccc(Oc2c(-c3ccc(OCC)cc3O)n[nH]c2C)cc1	n	98	n	n	n	84
O=C(c1ccc(=O)oc1)N1CCCc2ccccc21	n	n	n	n	n	n
Cc1ccc(NC(=O)Cc2ccc(F)cc2)cc1	n	n	n	n	n	97
COc1ccccc1N1CCN(C(=O)C(Cc2ccccc2)NC(=O)C2CCCCC2)CC1 (centres undefined)	n	87	n	n	n	99
CN1OC(COC(=O)c2ccc(Cl)cc2Cl)CC1c1ccccc1 (centres undefined)	x	n	n	x	n	n
C=C(C)CSc1nnc(-c2cc(OC)c(OC)c(OC)c2)n1N	n	n	n	n	n	n
COc1ccc(NC(=O)Cn2nc(C(F)(F)F)c3c2CCCC3)c(OC)c1	n	n	n	n	n	74.6
CCOC(=O)N1CCC(Nc2c(-c3ccccc3)c(=O)c2=O)CC1	n	n	n	n	n	n
CCCCn1nnnc1SCC(=O)c1ccc(C)c(C)c1	n	n	n	n	n	89.8
CC12CCC(C(=O)N3CCN(Cc4ccccc4)CC3)(OC1=O)C2(C)C (centres undefined)	n	67	n	n	n	72
Cc1ccc2c(c1)N(CCC(=O)NCc1cccs1)C(=O)C(C)O2 (centres undefined)	n	74	n	n	n	97
SMILES	Mac1 fbg enh	CYP2C9 inh	CYP2C19 act	Mac1 fbg inh	CYP2C9 act	CYP2C19 inh
CCOC(=O)c1c(C)[nH]c(C(=O)OCC(=O)N2CCN(S(=O)(=O)c3ccccc3)CC2)c1C	n	n	n	n	n	n
O=C(C1CCCO1)N1CCC(O)(c2ccccc2)CC1 (centres undefined)	n	n	n	n	n	n
Cc1ccc(CSCC(Nc2ccc(C(=O)O)cc2[N+](=O)[O-])C(=O)O)cc1 (centres undefined)	n	93.8	n	n	n	n
CCC(=O)Nc1ccnc(-c2cccnc2)n1	x	n	n	x	n	64.7
O=C1CCCC2=C1C1(CCCCC1)N=C(Nc1nc3ccccc3s1)N2	n	n	n	n	n	n
O=C(COC(=O)C1CCCCC1)NCCc1ccccc1	n	x	x	n	x	x
COc1ccc(NC(=O)CN2CCC3(O)CCCCC3C2c2cc(OC)ccc2OC)cc1 (centres undefined)	n	79.9	n	n	n	71.0
CCCn1nc(C(=O)OCC(=O)Nc2ncc(Cl)c(C)c2Cl)c2ccccc2c1=O	n	x	x	n	x	x
CCOC(=O)c1[nH]c(CSc2nnc(-c3ccc(OC)cc3)o2)c(C(=O)OCC)c1C	n	85	n	n	n	73
CCOC(=O)c1cc2sc(C)cc2n1CC(=O)NCCc1ccccc1	n	n	n	n	n	100
C/C(=N/NC(=O)c1cc(-c2cccc([N+](=O)[O-])c2)n[nH]1)c1ccc(Cl)cc1	n	x	x	n	x	x
CCN1C=C(Cc2ccc(F)cc2)C2=C(C1)C(c1ccc(F)cc1)C(C#N)=C(N)O2 (centres undefined)	n	n	n	n	n	n
O=C(N1CCCCC1)C12CC3CC(C1)CC(C(=O)N1CCCCC1)(C3)C2	n	64.2	n	n	n	66.2
O=S(=O)(Nc1ccccn1)c1cnc(Cl)c(Br)c1	n	x	x	n	x	x
Cc1ccccc1NC(=O)/C(C#N)=C/c1ccccc1C(F)(F)F	n	x	x	n	x	x
CC1CC(N(C(=O)c2ccc(Cl)cc2)c2ccccc2)c2ccccc2N1C(=O)c1ccco1 (centres undefined)	n	97	n	n	n	91
COc1c2occc2c(OC)c2c(=O)cc(C(F)(F)C(F)(F)F)oc12	n	61	n	n	n	98
COc1ccc(C(C[N+](=O)[O-])c2c(-c3ccccc3)cc3ccccn23)c(OC)c1 (centres undefined)	n	70.5	n	n	n	n
CC(=O)N1CCN(c2ccccc2NC(=O)c2cc(Br)ccc2Cl)CC1	n	59	n	n	n	n
CCOC(=O)CSc1cc(CS(=O)(=O)c2ccccc2)nc(-c2ccccc2)n1	n	53.9	n	n	n	80.8
CC(C)CCNC(=O)c1ccc2c(c1)ncn2C1CCCCC1	n	n	n	n	n	n
O=S(=O)(NCc1ccncc1)c1ccc(Br)s1	n	50.8	n	97.6	n	98.0
Cc1ccc(S(=O)(=O)N/N=C2/CC(c3ccccc3)Oc3ccccc32)cc1 (centres undefined)	x	80	n	x	n	n
O=C1CC(N(CCc2ccccc2)C(=S)Nc2cc(Cl)ccc2Cl)C(=O)N1c1c(Cl)cccc1Cl (centres undefined)	n	54	n	n	n	n
COc1ccc2cc(C(=O)NC3CCCCC3)c(=O)oc2c1	n	70	n	n	n	96
